Experimental data as given in PubChem BioAssay (NCI).
Compounds without any hit were thinned out: in the full panel of roughly 83,000, 20% have a hit.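 Values shown are percent growth following 48 h exposure of cells in 96-well plates to a single concentration of compound; below 10 was considered active.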 A number with no mark means an inactive call. Active and inactive are the calls of the source.

Legend:
Test in all cases: NCI-60 one-dose screen, 48 h (100 = growth as untreated, 0 = no growth, -100 = all killed)
Details in all cases: 10 µM unless noted
SR leukemia = test system: SR leukemia
RPMI-8226 leukemia = test system: RPMI-8226 leukemia
OVCAR-8 ovarian = test system: OVCAR-8 ovarian
OVCAR-5 ovarian = test system: OVCAR-5 ovarian
OVCAR-4 ovarian = test system: OVCAR-4 ovarian
SK-OV-3 ovarian = test system: SK-OV-3 ovarian
IGROV1 ovarian = test system: IGROV1 ovarian
OVCAR-3 ovarian = test system: OVCAR-3 ovarian
HS 578T breast = test system: HS 578T breast
NCI/ADR-RES ovarian = test system: NCI/ADR-RES ovarian
T-47D breast = test system: T-47D breast
BT-549 breast = test system: BT-549 breast
MDA-MB-435 melanoma = test system: MDA-MB-435 melanoma
SW-620 colon = test system: SW-620 colon
MCF7 breast = test system: MCF7 breast
HCT-116 colon = test system: HCT-116 colon
HCC-2998 colon = test system: HCC-2998 colon
KM12 colon = test system: KM12 colon

Row | Structure (SMILES) | growth (SR leukemia) | growth (RPMI-8226 leukemia) | growth (OVCAR-8 ovarian) | growth (OVCAR-5 ovarian) | growth (OVCAR-4 ovarian) | growth (SK-OV-3 ovarian) | growth (IGROV1 ovarian) | growth (OVCAR-3 ovarian) | growth (HS 578T breast) | growth (NCI/ADR-RES ovarian) | growth (T-47D breast) | growth (BT-549 breast) | growth (MDA-MB-435 melanoma) | growth (SW-620 colon) | growth (MCF7 breast) | growth (HCT-116 colon) | growth (HCC-2998 colon) | growth (KM12 colon)
1 | O=S(=O)(NCCCNc1nccc(-c2c(-c3ccc(F)c(O)c3)nc3sccn23)n1)c1ccc(F)cc1 | -7.44% (active) | -47.7% (active) | -11.9% (active) | 24.4% | 3.86% (active) | 17.9% | 0.863% (active) | 20.8% | 3.15% (active) | 48.2% | -1.88% (active) | 26.7% | -11.7% (active) | 11.8% | 4.13% (active) | 0.843% (active) | 4.68% (active) | 10.4%
2 | O=S(=O)(NCCCNc1nccc(-c2c(-c3cccc(O)c3)nc3occn23)n1)c1ccc(F)cc1 | 76.6% | 77% | 79% | 128% | 110% | 71.1% | 76.2% | 96.8% | 82.3% | 105% | 56.3% | 87.4% | 37.3% | 103% | 85.2% | 56.2% | 109% | 81.9%
3 | NC(=O)C1(N2CCCCC2)CCN(CCCC(=O)c2ccc(F)cc2)CC1 | 11.4% | 29.5% | 51.1% | 72.7% | 59.8% | 30.8% | 62.6% | -14.7% (active) | -2.41% (active) | 100% | 44% | 56.3% | -48.3% (active) | 19.6% | 20% | 19.3% | 11% | 15.8%
4 | CCOC(=O)N1CCN(CCCCl)CC1 | 97.1% | 114% | 98.8% | 93.3% | 109% | 126% | 97.1% | 119% | 108% | 102% | 103% | 99.5% | 103% | 107% | 97.7% | 93.8% | 101% | 105%
5 | CC1(C)[C@H](O)CC[C@]2(C)[C@@H]1CC[C@@]13C[C@@H](CC[C@H]12)[C@@](O)(CO)C3 | 103% | 108% | 110% | 106% | 117% | 109% | 113% | 112% | 97.9% | 106% | 105% | 90.3% | 107% | 108% | 99.3% | -70.1% (active) | 105% | 116%
6 | N#C/C(=C\c1ccc(Br)cc1)n1nnc2cccc(F)c21 | 10.1% | -19.6% (active) | 8.42% (active) | 10.5% | 17.5% | 78.3% | 4.13% (active) | -31.5% (active) | -11.1% (active) | 3.27% (active) | 21.7% | 17.6% | -18% (active) | -48% (active) | 12.6% | 2.67% (active) | 19.2% | 7.22% (active)
7 | COc1ccc(C(=O)c2cc3c(N)c(C(=O)Nc4ccc(Cl)cc4)sc3nc2C)cc1 | 36.4% | 74.6% | 50.2% | 86.7% | 21.5% | 73.5% | 90.6% | 73.3% | 60.3% | 75.3% | 66.4% | 79.5% | 57.2% | 64.3% | 61.8% | 54.6% | 91.6% | 70.2%
8 | CCOC(=O)c1ccc(Nc2ccnc(SCC(=O)c3ccc(C#N)cc3)n2)cc1 | 54.1% | 20.4% | 22.8% | 107% | 65.2% | 101% | 79% | 79.1% | 92.1% | 41.5% | 9.84% (active) | 50.1% | 68.4% | 89.8% | 67% | 71.8% | 103% | 54.5%
9 | C=C1C(=O)O[C@H]2[C@H]1CC/C(CNC(=O)/C=C/c1ccccc1F)=C\CC[C@@]1(C)O[C@@H]21 | 8.95% (active) | -2.96% (active) | 4.58% (active) | 27.7% | 9.27% (active) | 96.6% | 15% | -62.7% (active) | 58.2% | 77.7% | -0.591% (active) | -6.02% (active) | 23.1% | -54.3% (active) | -12.3% (active) | -34.9% (active) | 50.4% | 74.2%
10 | CS(=O)(=O)c1ccc(-c2cc(-c3nnc(SCC(=O)Nc4ccc(C(=O)/C=C/c5ccc(Cl)cc5)cc4)n3-c3ccccc3)c3ccccc3n2)cc1 | 94.1% | 74.2% | 86.1% | 95.1% | 102% | 110% | 91.9% | 102% | 89.5% | 94.6% | 87% | 108% | 101% | 96.9% | 92.5% | 92.7% | 106% | 96.8%
11 | COc1cc(C2CC(c3cccc(Nc4ccncc4)c3)=NN2c2ccccc2)cc(OC)c1OC (stereo unspecified) | 2.93% (active) | 7.32% (active) | 66.6% | 89.3% | 41.2% | 74% | 55% | 56.2% | 64.2% | 66.3% | 82.3% | 59.4% | -72.9% (active) | -25.9% (active) | 13.7% | 32% | 20.2% | 7.46% (active)
12 | Cc1cccc(Oc2ccc(Nc3ncnc4ccc(NC(=O)CN(C)C)cc34)cc2Cl)c1 | 1.9% (active) | 46.6% | 57.3% | 60.9% | 45.2% | 16% | 3.8% (active) | 40.7% | 68% | 47.2% | 39.4% | 72.9% | 34.5% | 12.6% | 22.7% | 21.4% | 13.3% | 35.1%
13 | NNC(=O)/C(=C\c1ccc([N+](=O)[O-])cc1)CC(=O)c1ccc(Cl)c(Cl)c1 | 86.7% | 91.7% | 90.9% | 87.8% | 80% | 99.9% | 70% | 97.2% | 88.4% | 84.9% | 77.1% | 110% | 96.9% | 86% | 73.8% | 88.9% | 93.5% | 95.2%
14 | O=c1[nH]nc(-c2ccc(Br)cc2)cc1Cc1ccc(O)cc1 | -29.1% (active) | 53.8% | 92.7% | 106% | 97.6% | 92.9% | 82.4% | 92.4% | 64.1% | 71% | 83.2% | 95.8% | 113% | 97.3% | 86% | 100% | 118% | 108%
15 | C=C1C(=O)O[C@H]2[C@H]1CC/C(COC(=O)NCCc1c[nH]c3ccc(Cl)cc13)=C\CC[C@@]1(C)O[C@@H]21 | -4.62% (active) | -31.9% (active) | -43.6% (active) | -11.3% (active) | -80.8% (active) | 96.4% | -83.9% (active) | -96.4% (active) | 22.8% | 33.9% | -40% (active) | -52.9% (active) | -91.5% (active) | -87.4% (active) | 8.5% (active) | -88.9% (active) | 55.1% | 11.3%
16 | COc1ccc(NC(=O)c2sc3nc(C)c(C(=O)c4ccc(OC)cc4)cc3c2N)cc1 | 7.62% (active) | 41.3% | 62.1% | 72.6% | 61.7% | 42.7% | 50.2% | 25% | 40.4% | 48.9% | 59.6% | 49.1% | -26.2% (active) | 34.9% | 25.3% | 21.8% | 89.4% | 46.9%
17 | CN1CCN(C(=O)[C@]2(C)CC[C@]3(C)CC[C@]4(C)C(=CC(=O)[C@@H]5[C@@]6(C)CCC(=O)NC(C)(C)[C@@H]6CC[C@]54C)[C@@H]3C2)CC1 | 77.6% | 99.7% | 99.8% | 110% | 92.1% | 91% | 99.9% | 101% | 88.1% | 96.6% | 79.9% | 87.2% | 100% | 96.4% | 91.8% | 93.1% | 113% | 98.1%
